These molecules were tested on T1, LOC_OS04G38480-cb003 (assay: thermal shift delta Tm vs DMSO control; higher = stronger stabilization (binding)). Conditions: 12.5 µM; protein concentration 2 µM.
T1 sequence (whole entry): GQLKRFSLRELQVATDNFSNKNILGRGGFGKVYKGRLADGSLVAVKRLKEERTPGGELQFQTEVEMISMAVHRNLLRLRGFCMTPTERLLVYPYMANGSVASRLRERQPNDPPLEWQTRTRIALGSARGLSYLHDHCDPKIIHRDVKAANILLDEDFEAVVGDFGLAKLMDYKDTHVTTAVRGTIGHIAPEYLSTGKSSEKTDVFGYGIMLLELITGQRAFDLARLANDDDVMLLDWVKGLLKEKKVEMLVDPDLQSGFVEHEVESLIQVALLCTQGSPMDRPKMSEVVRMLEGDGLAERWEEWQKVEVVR
Outline: (§1)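 Purified, E. coli-expressed rice kinase domain constructs were tested by differential scanning fluorimetry in 96-well plates: 19.5 μl of 2 μM kinase in 100 mM potassium phosphate pH 7.5, 150 mM NaCl, 10% glycerol, 5 × SYPRO Orange, plus compound in DMSO. Fluorescence was read from 25°C to 95°C at 0.05°C/s. Melting temperatures came from Boltzmann fits, and the shift is the triplicate mean relative to protein with DMSO alone.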
For `Cn1c(Nc2ccc(C(F)(F)F)cc2)nc2cc(Oc3ccnc(-c4ncc(C(F)(F)F)[nH]4)c3)ccc21`, the “thermal shift delta Tm” value was 4.08 °C. For `CCOc1cc(N2CCC(O)CC2)ccc1Nc1ncc2c(n1)N(C)c1ccccc1C(=O)N2C`, the “thermal shift delta Tm” value was 1.18 °C. In the case of `O=C(O)c1ccc(Nc2ncc3c(n2)-c2ccc(Cl)cc2C(c2c(F)cccc2F)=NC3)cc1`, the “thermal shift delta Tm” value is reported as 0.01 °C. In the case of `C[C@@H]1CN(C(=O)c2ccc(NC(=O)c3cc(O[C@H](C)c4c(Cl)ccc(F)c4Cl)c(N)nn3)cc2)C[C@H](C)N1` [Ensartinib (X-396)], the “thermal shift delta Tm” value is reported as 5.86 °C. `COc1ccc(F)c(F)c1C(=O)c1cnc(NC2CCN(S(C)(=O)=O)CC2)nc1N` was tested, and the “thermal shift delta Tm” value was 1.07 °C. For `N#Cc1cnc(Nc2cc(NC[C@H]3CNCCO3)c(C(F)(F)F)cn2)cn1`, the “thermal shift delta Tm” value was 1.02 °C. In the case of `O=c1nc(N2CCOCC2)oc2c(-c3cccc4c3sc3ccccc34)cccc12`, the “thermal shift delta Tm” value is reported as 0.64 °C. With `Cc1nc(Nc2ncc(C(=O)Nc3c(C)cccc3Cl)s2)cc(N2CCN(CCO)CC2)n1` [Dasatinib] the “thermal shift delta Tm” value was 1.57 °C. In the case of `Cc1cc(Nc2cc(N3CCN(C)CC3)nc(/C=C/c3ccccc3)n2)n[nH]1` [ENMD-2076 L-(+)-Tartaric acid], the “thermal shift delta Tm” value is reported as 2.07 °C.

What follows are molecules tested on T2, LOC_OS04G41100-cb001 in the same assay as above. Conditions: 12.5 µM; protein concentration 2 µM.
T2 sequence (whole entry): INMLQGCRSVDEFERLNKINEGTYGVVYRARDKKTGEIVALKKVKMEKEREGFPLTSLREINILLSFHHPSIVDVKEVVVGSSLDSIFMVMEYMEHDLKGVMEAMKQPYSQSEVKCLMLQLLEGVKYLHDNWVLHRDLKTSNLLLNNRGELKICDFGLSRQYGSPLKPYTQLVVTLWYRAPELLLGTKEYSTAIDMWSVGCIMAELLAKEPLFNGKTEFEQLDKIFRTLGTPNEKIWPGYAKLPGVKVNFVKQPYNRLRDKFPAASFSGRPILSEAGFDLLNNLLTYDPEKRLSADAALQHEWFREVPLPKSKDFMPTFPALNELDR
Outline: as §1
`CN1CCN(c2cccc(Nc3nc4c(-c5ccc(S(C)(=O)=O)cc5)cccn4n3)c2)CC1` was tested, and the “thermal shift delta Tm” value was 0.46 °C. With `C[C@@H](NC(=O)c1ncnc(N)c1Cl)c1ncc(C(=O)Nc2cc(C(F)(F)F)c(Cl)cn2)s1` the “thermal shift delta Tm” value was 0.71 °C. In the case of `N#CC(=C(/N)Sc1ccccc1N)/C(C#N)=C(\N)Sc1ccccc1N`, the “thermal shift delta Tm” value is reported as 0.28 °C. In the case of `Cc1cc(Nc2cc(N3CCN(C)CC3)nc(/C=C/c3ccccc3)n2)n[nH]1`, the “thermal shift delta Tm” value is reported as 1.86 °C. In the case of `OCCn1cc(-c2ccc3c(c2)CC/C3=N\O)c(-c2ccncc2)n1`, the “thermal shift delta Tm” value is reported as 0.67 °C. In the case of `COc1cc2c(c(OC)c1OC)-c1c(cc3c(c1OC)OCO3)CC(C)C(C)C2` (stereo unspecified) [Schisandrin B (Sch B)], the “thermal shift delta Tm” value is reported as 0.48 °C. In the case of `COc1cc(N2CCN(C)CC2)ccc1Nc1nccc(-c2cn(C)c3cnccc23)n1`, the “thermal shift delta Tm” value is reported as 0.51 °C. For `CN(c1ccccc1CNc1nc(Nc2ccc3c(c2)CC(=O)N3)ncc1C(F)(F)F)S(C)(=O)=O`, the “thermal shift delta Tm” value was 2.86 °C. For `CNC(=O)c1ccc(Nc2ncc(C(F)(F)F)c(NCc3nccnc3N(C)S(C)(=O)=O)n2)cc1`, the “thermal shift delta Tm” value was 1.45 °C. In the case of `O=C(O)c1ccc2c3c1cccc3c(=O)n1c3ccccc3nc21`, the “thermal shift delta Tm” value is reported as 1.19 °C. With `Cc1nc(Nc2n[nH]c3c2CN(C(=O)N[C@H](CN(C)C)c2ccccc2)C3(C)C)c2sccc2n1` the “thermal shift delta Tm” value was 0.63 °C. For `C[C@H]1[C@H](C)CC[C@]2(C(=O)O)CC[C@]3(C)C(=CC[C@@H]4[C@@]5(C)C[C@@H](O)[C@H](O)[C@@](C)(CO)[C@@H]5CC[C@]43C)[C@H]12` [Asiatic Acid], the “thermal shift delta Tm” value was 0.3 °C. For `COc1ccc(-c2cc3nccn3c(Nc3ncccc3C(N)=O)n2)cc1OC`, the “thermal shift delta Tm” value was 1.04 °C. With `O=C(NCc1ccccc1)c1csc(Nc2ccncn2)n1` [Thiazovivin] the “thermal shift delta Tm” value was 0.67 °C. With `COc1cc(Nc2ncc(F)c(Nc3ccc4c(n3)NC(=O)C(C)(C)O4)n2)cc(OC)c1OC` [R406 (free base)] the “thermal shift delta Tm” value was 1.22 °C. `Cc1ccc(S(=O)(=O)/C=C/C#N)cc1` was tested, and the “thermal shift delta Tm” value was -0.67 °C. `O=c1c(O)c(-c2ccc(O)c(O)c2)oc2cc(O)cc(O)c12` [Quercetin] was tested, and the “thermal shift delta Tm” value was 0.61 °C. For `C[C@H]1CNC(=O)c2cnn3ccc(nc23)N[C@H](C)c2cc(F)ccc2O1`, the “thermal shift delta Tm” value was 0.09 °C. `C[C@@H](Nc1cc(F)cc(F)c1)c1cc(C(=O)N(C)C)cc2c(=O)cc(N3CCOCC3)oc12` was tested, and the “thermal shift delta Tm” value was 0.16 °C. In the case of `Nc1cccc(-c2cc3c(Oc4cccc(O)c4)ncnc3[nH]2)c1`, the “thermal shift delta Tm” value is reported as 1.12 °C. For `CC[C@H](CO)Nc1nc(NCc2ccccc2)c2ncn(C(C)C)c2n1` [Roscovitine (Seliciclib,CYC202)], the “thermal shift delta Tm” value was 0.53 °C. `CCn1c(=O)c(-c2ccc(Cl)cc2Cl)cc2cnc(Nc3ccc(N4CCNCC4)c(F)c3)nc21` was tested, and the “thermal shift delta Tm” value was 2.82 °C. With `Cc1c[nH]c2nc(Nc3ccc(N4CCN(C)CC4)c(F)c3)nc(-c3cccc(CC#N)c3)c12` the “thermal shift delta Tm” value was 1.61 °C. In the case of `N#C/C(=C(/N)Sc1ccc(N)cc1)c1ccccc1C(F)(F)F`, the “thermal shift delta Tm” value is reported as 0.78 °C. `FC(F)(F)c1ccc(CNc2ccc(Cc3c[nH]c4ncc(Cl)cc34)cn2)cn1` [Pexidartinib (PLX3397)] was tested, and the “thermal shift delta Tm” value was 0.51 °C. For `COc1cc(N2CCC(N(C)C)CC2)ccc1Nc1ncc(Cl)c(Nc2ccccc2P(C)(C)=O)n1`, the “thermal shift delta Tm” value was 0.61 °C. `CCN(CC)CCNC(=O)c1c(C)[nH]c(/C=C2\C(=O)Nc3ccc(F)cc32)c1C` [Sunitinib Malate] was tested, and the “thermal shift delta Tm” value was 0.97 °C. `CCC(=O)Nc1cccc(Oc2nc(Nc3ccc(N4CCN(C)CC4)cc3OC)ncc2Cl)c1` was tested, and the “thermal shift delta Tm” value was 0.39 °C. With `Cn1c(Nc2ccc(C(F)(F)F)cc2)nc2cc(Oc3ccnc(-c4ncc(C(F)(F)F)[nH]4)c3)ccc21` the “thermal shift delta Tm” value was 1.82 °C. `CCOc1cc(N2CCC(O)CC2)ccc1Nc1ncc2c(n1)N(C)c1ccccc1C(=O)N2C` was tested, and the “thermal shift delta Tm” value was 0.38 °C. For `O=C(O)c1ccc(Nc2ncc3c(n2)-c2ccc(Cl)cc2C(c2c(F)cccc2F)=NC3)cc1`, the “thermal shift delta Tm” value was 0.55 °C. For `C[C@@H]1CN(C(=O)c2ccc(NC(=O)c3cc(O[C@H](C)c4c(Cl)ccc(F)c4Cl)c(N)nn3)cc2)C[C@H](C)N1` [Ensartinib (X-396)], the “thermal shift delta Tm” value was 0.2 °C. With `COc1ccc(F)c(F)c1C(=O)c1cnc(NC2CCN(S(C)(=O)=O)CC2)nc1N` the “thermal shift delta Tm” value was 0.79 °C. In the case of `N#Cc1cnc(Nc2cc(NC[C@H]3CNCCO3)c(C(F)(F)F)cn2)cn1`, the “thermal shift delta Tm” value is reported as 0.96 °C. `O=c1nc(N2CCOCC2)oc2c(-c3cccc4c3sc3ccccc34)cccc12` was tested, and the “thermal shift delta Tm” value was 0.24 °C. In the case of `Cc1nc(Nc2ncc(C(=O)Nc3c(C)cccc3Cl)s2)cc(N2CCN(CCO)CC2)n1` [Dasatinib], the “thermal shift delta Tm” value is reported as 0.77 °C. In the case of `Cc1cc(Nc2cc(N3CCN(C)CC3)nc(/C=C/c3ccccc3)n2)n[nH]1` [ENMD-2076 L-(+)-Tartaric acid], the “thermal shift delta Tm” value is reported as 1.89 °C.
